Drawing on PubChem BioAssay (NCATS), this text covers Potency, outcome and activity change, negative = cytotoxicity for 39 molecules.

Molecules are shown by their SMILES. Inconclusive results are not listed. Where a call stands in place of a potency, no number is given. Activity calls are given as the source filed them. Calls come from the whole dose curve; as a rule, active = well fitted curve in the direction sought with a large enough effect; inconclusive = small, poorly fitted or top-dose-only effect, or another doubt; inactive = no such curve, though single readings can be large; an effect the other way counts as inactive or inconclusive.

One test is described as follows: P-glycoprotein substrates identified in KB-3-1 adenocarcinoma cell line, qHTS therapeutic library screen (AID 1346986). Note: nearly all actives have a fitted effect of over 60% in size. The conditions noted are these: KB-3-1 parental cells viability, CellTiter-Glo, 72 h; series mostly up to 44.5 µM. In a few lines: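 Cells seeded 500/well in DMEM/10% FCS; compounds pinned in dose-response; 72 h incubation; CellTiter-Glo added, 5 min, luminescence. KB-8-5-11 run ±tariquidar to test reversal of P-gp resistance.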
(In general: In qHTS, concentration-response curves come from the screen itself.)
As for `C=C1CCC2[C@](C)(CCC[C@]2(C)C(=O)O)[C@H]1CC/C(C)=C/C(=O)OC` (stereo partly specified), the Potency entry is “inactive”. On the same count and under the same terms, to `C=C1CCC2C(C)(C(=O)OC)CCCC2(C)C1CCC1=CCOC1=O` (stereo unspecified) belongs “inactive”; to `CCc1cccc2c3c([nH]c12)[C@@](CC)(CC(=O)O)OCC3`, “inactive”.

With `CC(=O)OC1C(CO)OC(O[C@H]2[C@H](OC(=O)[C@]34CCC(C)(C)C[C@H]3C3=CCC5[C@@]6(C)CC[C@H](O[C@@H]7O[C@H](C(=O)O)[C@@H](O)[C@H](O[C@@H]8OC[C@@H](O)[C@H](O)[C@H]8O)[C@H]7O[C@@H]7O[C@H](CO)[C@H](O)[C@H](O)[C@H]7O)[C@@](C)(C=O)C6CC[C@@]5(C)[C@]3(C)C[C@H]4O)O[C@H](C)[C@H](OC3OC(C)C(OC4OCC(O)C(O)C4O)C(O)C3O)[C@@H]2O)C(O)C1O` (stereo partly specified), the outcome is “inactive [at 9.29 µM]”. Turning to `CCCC1=CC2=C(CO1)C(=O)C(C)(O)C(OC(=O)c1c(C)cc(OC)cc1O)C2` (stereo unspecified), the Potency entry was “inactive”. The same measure, in the same setting: to `CC1(C)C=Cc2c(ccc3c2N=C2C(C)(C)[C@@H]4C[C@]56CCCN5C(=O)[C@@]4(C[C@]23O)NC6=O)O1` belongs “inactive”; to `COC(=O)c1c(CC=C(C)C)c(OC2OC(CO)C(O)C(O)C2O)c2ccccc2c1OC1OC(CO)C(O)C(O)C1O` (stereo unspecified), “inactive”; to `C[C@]1(OC(=O)/C=C\c2ccc(O)cc2)C[C@@H](O)[C@]2(O)C=CO[C@@H](O[C@@H]3O[C@H](CO)[C@@H](O)[C@H](O)[C@H]3O)C12` (stereo partly specified), “inactive”.

`CC(=O)O[C@H]1[C@H](O[C@H]2CC[C@]34C[C@]35CC[C@]3(C)[C@@H]([C@@]6(C)CC[C@@H](C(C)(C)O)O6)[C@@H](O)C[C@@]3(C)[C@@H]5C[C@H](O[C@@H]3O[C@H](CO)[C@@H](O)[C@H](O)[C@H]3O)[C@H]4C2(C)C)OC[C@@H](OC(C)=O)[C@@H]1O`: the Potency result was “inactive”. Same read-out and setting: with `COC(=O)C1=COC(OC2OC(CO)C(O)C(O)C2O)C2C(COC(=O)/C=C/c3ccc(O)cc3)C(O)C(O)C12` (stereo unspecified) the entry was “inactive”. The same measure, in the same setting: with `O=C(O)CC1CCC(c2ccc(NC(=O)c3nnc(Nc4ccc(F)c(F)c4)o3)cc2)CC1` (stereo unspecified) the entry was “inactive”; with `C=C1CC2C3(C)C(O)CC(=O)C(C)(C)C3C(O)C(OC(C)=O)C2(C)C2C(=O)OC(C)(C(=O)OC)C(=O)C12C` (stereo unspecified), “inactive”.

Another test in a line: P-glycoprotein substrates identified in KB-8-5-11 adenocarcinoma cell line, qHTS therapeutic library screen (AID 1346987). Note: nearly all actives have a fitted effect of over 65% in size. Particulars: KB-8-5-11 (P-gp overexpressing) viability, CellTiter-Glo, 72 h; series mostly up to 44.5 µM. The essentials: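 Steps: plate 500 KB-8-5-11 cells/well in DMEM + 10% FCS (colchicine removed); pin compounds in dose-response; incubate 72 h, 37 degree C, 5% CO2; add CellTiter-Glo, 5 min; read luminescence.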
As to `COc1cc(/C=C/C(=O)O[C@H]2[C@@H]3C=CO[C@@H](O[C@@H]4O[C@H](CO)[C@@H](O)[C@H](O)[C@H]4O)[C@@H]3[C@@]3(CO)O[C@@H]23)ccc1O`, the Potency result was “inactive”.

Regarding `Nc1ncnc2c1ncn2[C@H]1O[C@@H](C(=O)N2CCN(CC(=O)Nc3cccc4c3CNC4=O)CC2)[C@H](O)[C@@H]1O`, the Potency result is “inactive”. On the same count and under the same terms, to `CC1(C)C[C@H](O)C[C@@]2(C)[C@H]1[C@H](O)C=C1COC(=O)[C@@]12O` belongs “inactive”; to `COc1ccc(-c2ccn(CC[C@](C)(C(=O)NO)S(C)(=O)=O)c(=O)c2)c(F)c1`, “inactive”. As for `C[C@@H]1O[C@@H](O[C@H]2[C@H](OC(=O)[C@]34CCC(C)(C)C[C@H]3C3=CCC5[C@@]6(C)C[C@@H](O)[C@@H](O[C@@H]7O[C@H](CO)[C@@H](O)[C@H](O)[C@H]7O)[C@@](C)(CO)C6[C@H](O)C[C@@]5(C)[C@]3(C)CC4)OC[C@H](O)[C@@H]2O)[C@H](O)[C@H](O[C@@H]2OC[C@](O)(CO)[C@H]2O)[C@H]1O[C@@H]1OC[C@@H](O)[C@H](O[C@H]2O[C@H](C)[C@@H](O)[C@H](O)[C@@H]2O)[C@H]1O` (stereo partly specified), the activity change, negative = cytotoxicity is 2.77% [at 9.29 µM] (inactive). Consider `O=C(O)CCc1c(C(=O)O)[nH]c2cc(Cl)cc(Cl)c12`, for which the Potency entry is “inactive”.

Regarding `CC(=O)N[C@H](Cc1c[nH]c2ccccc12)C(=O)OCc1cc(C(F)(F)F)cc(C(F)(F)F)c1`, the Potency result was “inactive”.

As to `C=C1C2(C)CC3C4(C)C=CC(=O)OC(C)(C)C4CCC3(C)C1(C(=O)OC)C(=O)C(C)(O)C2=O` (stereo unspecified), the Potency result is “inactive”. `C=C[C@H]1[C@H](O[C@@H]2O[C@H](CO)[C@@H](O)[C@H](O)[C@H]2O)OC=C2C(=O)N3Cc4c([nH]c5ccccc5c4=O)[C@@H]3C[C@H]21`: the Potency result was “inactive”. Still for that read-out and setting: with `COC(=O)C1=COC(O[C@@H]2O[C@H](CO)[C@@H](O)[C@H](O)[C@H]2O)/C(=C\COC(=O)/C=C/c2ccccc2)C1CC(=O)OCCc1ccc(O)cc1` (stereo partly specified) the entry was “inactive”; with `C=C1C[C@H](O)[C@@H](O)[C@@]2(C)C1[C@@H](O)[C@H]1OC(=O)C3[C@@H](C)[C@@H](O)[C@H](O)C2[C@]31C` (stereo partly specified), “inactive”; with `CC1(C)C[C@@H]2[C@H](C1)[C@@]1(C)C[C@]13C(O)OC[C@]3(O)[C@H]2O` (stereo partly specified), “inactive”. Still for that read-out and setting: to `CCN1CCN(C(=O)N[C@@H](C(=O)N[C@@H]2C(=O)N3[C@@H]2SC(C)(C)[C@@H]3C(=O)O)c2ccccc2)C(=O)C1=O` belongs “inactive”; to `CC(=O)OC12CC(C)C(O)C1/C=C(/COC1OC(CO)C(O)C(O)C1O)CCC1C(/C=C(\C)C2=O)C1(C)C` (stereo unspecified), “inactive”; to `C/C=C(\C)C(=O)O[C@H]1C=CC(=O)O[C@H]1/C=C/[C@H](O)[C@@H](C)O`, “inactive”. The same measure, in the same setting: with `O=C(O)c1ccc(NC(=O)[C@H](CC2CCCC2)n2cnc(C(F)(F)F)c2)nc1` the entry was “inactive”; with `C=C1CCc2occ(C)c2[C@H]2[C@H]1[C@@]13O[C@@]1(C[C@@H](C)[C@H]3OC(C)=O)[C@H]1O[C@@]21C`, “inactive”. As for `O=C(Nc1ccn(Cc2c(F)cccc2C(F)(F)F)n1)c1c(F)cccc1F`, the activity change, negative = cytotoxicity is 7.74% [at 9.29 µM] (inactive). In the case of `C/C=C(\C)C(=O)OC[C@H]1O[C@H](O[C@H]2O[C@H](CO)[C@@H](O)[C@H](O)[C@H]2O[C@@H]2O[C@H](CO)[C@@H](O)[C@H](O)[C@H]2O)[C@H](O[C@@H]2O[C@H](CO)[C@@H](O)[C@H](O)[C@H]2O)[C@@H](O)[C@@H]1O`, the Potency result was “inactive”. For `CCCCCOC(=O)Nc1nc(=O)n(C2O[C@H](C)[C@@H](O)[C@H]2O)cc1F` (stereo partly specified), the Potency entry was “inactive”. Same read-out and setting: with `CC/C=C/C(O)C(O)C1=C(C)C(=O)C2(O1)C(=O)NC(OC)(C(=O)c1ccccc1)C2O` (stereo unspecified) the entry was “inactive”; with `COc1ccc2c(c1)N1C(=O)C[C@@]34C=CC[N@+]5([O-])CC[C@H]2[C@H](CC3)[C@@]145`, “inactive”; with `COC(=O)C1=CO[C@@H](O[C@@H]2O[C@H](CO)[C@@H](O)[C@H](O)[C@H]2O)/C(=C\CO)[C@@H]1CC(=O)OCCc1ccc(O)cc1`, “inactive”. Same read-out and setting: to `N#Cc1cccc(-c2nc(-c3cccnc3)no2)c1` belongs “inactive”. Take `OC[C@@]1(O)CO[C@@H](OC[C@H]2O[C@@H](OCc3ccccc3)[C@H](O)[C@@H](O)[C@@H]2O)[C@@H]1O`: the Potency result is “inactive”. Take `COc1cnc(-n2cnc(C)n2)c2[nH]cc(C(=O)C(=O)N3CCN(C(=O)c4ccccc4)CC3)c12`: the Potency entry was “inactive”. Consider `Cc1ccc(-n2nc(C(C)(C)C)cc2NC(=O)Nc2cc(COc3cccnc3)[nH]n2)cc1`, for which the Potency entry was “inactive”. Still for that read-out and setting: to `C=C1CCC2[C@](C)(CCC[C@]2(C)C(=O)O)[C@H]1CC/C(C)=C/C(=O)OC` (stereo partly specified) belongs “inactive”; to `C=C1CCC2C(C)(C(=O)OC)CCCC2(C)C1CCC1=CCOC1=O` (stereo unspecified), “inactive”; to `CCc1cccc2c3c([nH]c12)[C@@](CC)(CC(=O)O)OCC3`, “inactive”. On to `CC(=O)OC1C(CO)OC(O[C@H]2[C@H](OC(=O)[C@]34CCC(C)(C)C[C@H]3C3=CCC5[C@@]6(C)CC[C@H](O[C@@H]7O[C@H](C(=O)O)[C@@H](O)[C@H](O[C@@H]8OC[C@@H](O)[C@H](O)[C@H]8O)[C@H]7O[C@@H]7O[C@H](CO)[C@H](O)[C@H](O)[C@H]7O)[C@@](C)(C=O)C6CC[C@@]5(C)[C@]3(C)C[C@H]4O)O[C@H](C)[C@H](OC3OC(C)C(OC4OCC(O)C(O)C4O)C(O)C3O)[C@@H]2O)C(O)C1O` (stereo partly specified), for which the activity change, negative = cytotoxicity is 1.85% [at 9.29 µM] (inactive). Turning to `CCCC1=CC2=C(CO1)C(=O)C(C)(O)C(OC(=O)c1c(C)cc(OC)cc1O)C2` (stereo unspecified), the Potency result is “inactive”.

For the molecule `CC1(C)C=Cc2c(ccc3c2N=C2C(C)(C)[C@@H]4C[C@]56CCCN5C(=O)[C@@]4(C[C@]23O)NC6=O)O1`, the Potency result was “inactive”.

Regarding `COC(=O)c1c(CC=C(C)C)c(OC2OC(CO)C(O)C(O)C2O)c2ccccc2c1OC1OC(CO)C(O)C(O)C1O` (stereo unspecified), the Potency result is “inactive”.

Regarding `C[C@]1(OC(=O)/C=C\c2ccc(O)cc2)C[C@@H](O)[C@]2(O)C=CO[C@@H](O[C@@H]3O[C@H](CO)[C@@H](O)[C@H](O)[C@H]3O)C12` (stereo partly specified), the Potency entry was “inactive”.

As for `CC(=O)O[C@H]1[C@H](O[C@H]2CC[C@]34C[C@]35CC[C@]3(C)[C@@H]([C@@]6(C)CC[C@@H](C(C)(C)O)O6)[C@@H](O)C[C@@]3(C)[C@@H]5C[C@H](O[C@@H]3O[C@H](CO)[C@@H](O)[C@H](O)[C@H]3O)[C@H]4C2(C)C)OC[C@@H](OC(C)=O)[C@@H]1O`, the Potency entry was “inactive”. Consider `COC(=O)C1=COC(OC2OC(CO)C(O)C(O)C2O)C2C(COC(=O)/C=C/c3ccc(O)cc3)C(O)C(O)C12` (stereo unspecified), for which the Potency result is “inactive”. Same read-out and setting: to `O=C(O)CC1CCC(c2ccc(NC(=O)c3nnc(Nc4ccc(F)c(F)c4)o3)cc2)CC1` (stereo unspecified) belongs “inactive”. On the same count and under the same terms, to `C=C1CC2C3(C)C(O)CC(=O)C(C)(C)C3C(O)C(OC(C)=O)C2(C)C2C(=O)OC(C)(C(=O)OC)C(=O)C12C` (stereo unspecified) belongs “inactive”.
